From PubChem BioAssay
pS6 MEF inh: inhibitors of mTORC1 signaling in Tsc2-/- p53-/- MEF cells; actives 0.78% (n = 44,000); AID 493208; Tsc2-/- p53-/- MEF, phospho-rpS6 immunofluorescence/PI, 24 h; Potency, µM (top dose mostly 38.3 µM), for inactives: at the top dose activity change, negative = inhibition, actives largely listed as inhibitors;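 note: potency is the fitted concentration of half-maximal effect; plate controls were DMSO for no effect and rapamycin for full effect; nearly all actives have a fitted effect of over 50% in size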
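Immunofluorescence of rpS6 phosphorylation in Tsc2-/-, p53-/- MEFs after 24 h compound exposure, normalized to propidium iodide signal. Activity is expressed as % positive cells, thresholded with 7.5 nM rapamycin.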
p53null 39C kill: kills p53 null cells at the nonpermissive temperature. actives 0.97% (n = 55,000). H1299 p53-null (neo) cells, 39C, ATPlite viability, 24 h. Potency, µM (highest dose often 46.1 µM), for the others: at the highest dose activity, negative = cell killing, most hits filed as cytotoxic. AID 904;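 note: potency is the fitted concentration of half-maximal effect; 0% = DMSO only and -100% = full killing by 100 µM tamoxifen; nearly all actives have a fitted effect of over 50% in size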
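Concentration-response (up to 46 uM) was run for 24 h at the nonpermissive 39C on H1299-p53A138V or H1299-neo cells. ATP content was measured with ATPlite luminescence. AC50 values were Hill-modeled after normalizing between DMSO and 100 uM tamoxifen killing.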
S16 F2sN tox: cytotoxicity in S16 Pmp22-F2sN Schwann cells. S16 Pmp22-F2sN Schwann cells viability, CellTiter-Glo, 24 h. Potency, µM (top dose mostly 57.5 µM), for inactives: at the highest dose activity change, negative = cytotoxicity, actives largely listed as cytotoxic. actives 0.48% (n = 43,000). AID 1508642; note: potency is the fitted concentration of half-maximal effect; % is set by controls: 0 for no effect and ±100 for the full control effect; nearly all actives have a fitted effect of over 65% in size
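Luminescence from CellTiter-Glo, read by CCD camera after a 15 min room-temperature incubation, served as the viability signal. Reporter Schwann cells (S16 Pmp22-F2sN) had been treated with pin-transferred compounds for 24 h at 37C.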
PMP22 txn: modulators of PMP22 gene transcription in S16 Schwann cells; S16 Pmp22-F2sN Schwann cells (luciferase reporters placed in the Pmp22 gene), FLuc/NLuc coincidence luminescence, 24 h; Potency, µM (highest dose often 57.5 µM), without a hit: at the highest dose activity change, negative = inhibition, actives largely listed as inhibitors; actives 2% (n = 43,000); AID 1508649; active = clear falling dose curves in both reporters; inconclusive = both reporters move, but less clearly or upward; inactive = either reporter flat; the % is the NLuc reporter signal; note: potency is the fitted concentration of half-maximal effect; % is set by controls: 0 for no effect and ±100 for the full control effect
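S16 Schwann cells carrying FLuc/NLuc coincidence reporter in the Pmp22 3' UTR treated with compound 24 h at 37C; FLuc then NLuc luminescence read sequentially by dual-luciferase reagents.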
p53null 32C tox: kills p53 null cells at the permissive temperature; AID 903; actives 0.62% (n = 55,000); H1299-neo p53 null cells, ATP luminescence, 24 h, 32C; Potency, µM (titrated, usually from 46.1 µM), for inactives: at the top dose activity change, negative = cytotoxicity, most hits filed as cytotoxic;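 note: potency is the fitted concentration of half-maximal effect; 0% = DMSO only and -100% = full killing by 100 µM tamoxifen; nearly all actives have a fitted effect of over 55% in size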
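H1299-neo (p53 null) cells, 600/well, treated 24 h at 32C with compound up to 46 uM; ATPlite luminescence viability, normalized to DMSO and 100 uM tamoxifen; AC50 by Hill fit.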
OvCa metastasis: ovarian cancer metastasis inhibition, 3D TME model; SKOV3ip1-GFP adhesion/invasion on 3D omental model, fluorescence; Potency, µM (titrated, usually from 45.8 µM), for the others: top-dose activity change, negative = inhibition, most hits filed as inhibitors; actives 0.1% (n = 46,000); AID 1963576;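 note: potency is the fitted concentration of half-maximal effect; plate controls were DMSO wells for no effect and tomatine positive control wells for full effect; nearly all actives have a fitted effect of over 65% in size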
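Adhesion/invasion was scored as fixed GFP-labeled SKOV3ip1 cell counts (488/509 nm), normalized to DMSO and tomatine controls. Cancer cells in serum-free medium, with four compound doses (0.36-46 umol/L), sat 2 hr at RT then 16 hr at 37 C on a 48 hr fibroblast/mesothelial/ECM culture.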
NLuc saturating: NanoLuc enzyme inhibition artifact for PMP22 screen | shares compounds with PMP22 txn | Secreted NLuc enzyme (filtered S16 cell medium), Nano-Glo luminescence | Potency, µM (top dose mostly 57.5 µM), without a hit: top-dose activity change, negative = inhibition, most hits filed as inhibitors | actives 4% (n = 690) | AID 1508638; note: potency is the fitted concentration of half-maximal effect; % is set by controls: 0 for no effect and ±100 for the full control effect
NLuc Km ctr: counter-screen for PMP22 expression modulators: NanoLuc inhibition at Km. shares compounds with PMP22 txn. secreted NLuc enzyme, coelenterazine luminescence, Km conditions. Potency, µM (highest dose often 57.5 µM), inactives show at the highest dose activity change, negative = inhibition, actives largely listed as inhibitors. actives 5% (n = 690). AID 1508639; note: potency is the fitted concentration of half-maximal effect; % is set by controls: 0 for no effect and ±100 for the full control effect
FLuc ctr PMP22: counter-screen for PMP22 expression modulators: firefly luciferase inhibition; 690 tested, under 10 active; shares compounds with PMP22 txn; purified P. pyralis FLuc, luminescence, 10 min; AID 1508640; Potency, µM (series often up to 57.5 µM), for the others: at the top dose activity, negative = inhibition, actives largely listed as inhibitors; note: % of control where 0% means no effect
Target sequence (P08659 whole entry, looked up): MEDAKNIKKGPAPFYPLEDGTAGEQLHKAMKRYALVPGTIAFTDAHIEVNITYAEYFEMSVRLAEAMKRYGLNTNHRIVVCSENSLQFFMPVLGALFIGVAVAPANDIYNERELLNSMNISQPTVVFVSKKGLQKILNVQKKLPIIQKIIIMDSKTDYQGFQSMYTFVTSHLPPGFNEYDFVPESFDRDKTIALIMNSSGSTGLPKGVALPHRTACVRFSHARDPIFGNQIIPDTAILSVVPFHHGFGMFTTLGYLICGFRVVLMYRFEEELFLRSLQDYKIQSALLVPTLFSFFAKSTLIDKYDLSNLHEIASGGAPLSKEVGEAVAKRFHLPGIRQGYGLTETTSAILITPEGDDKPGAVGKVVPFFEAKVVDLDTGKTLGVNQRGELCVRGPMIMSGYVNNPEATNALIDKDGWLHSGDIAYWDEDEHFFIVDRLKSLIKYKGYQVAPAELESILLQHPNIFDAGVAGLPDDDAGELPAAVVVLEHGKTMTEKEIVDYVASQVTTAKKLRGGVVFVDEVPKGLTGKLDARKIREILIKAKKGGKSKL
S16 F2sN tox cnf: S16 Schwann cell cytotoxicity, confirmatory; AID 1508641; S16 Schwann cells viability, CellTiter-Glo ATP luminescence, 24 h; shares compounds with PMP22 txn; actives 7% (n = 690); Potency, µM (series often up to 57.5 µM), for inactives: at the highest dose activity change, negative = viability loss, hits mostly cytotoxic; note: potency is the fitted concentration of half-maximal effect; % is set by controls: 0 for no effect and ±100 for the full control effect
PMP22 txn cnf: confirmation of modulators of PMP22 gene transcription in S16 cells; Potency, µM (titrated, usually from 57.5 µM), without a hit: at the highest dose activity change, negative = inhibition, actives largely listed as inhibitors; shares compounds with PMP22 txn; actives 22% (n = 690); S16 Schwann cells Pmp22-F2sN, dual luciferase, 24 h; active = clear falling dose curves in both reporters; inconclusive = both reporters move, but less clearly or upward; inactive = either reporter flat; the % is the FLuc reporter signal; note: potency is the fitted concentration of half-maximal effect
PMP22 HiBiT cnf: confirmation of modulators of rat PMP22 protein expression; shares compounds with PMP22 txn; Potency, µM (highest dose often 27.9 µM), for inactives: at the highest dose activity change, negative = inhibition, actives largely listed as inhibitors; 95 tested, under 10 active; S16 Schwann cells Pmp22-HiBiT, luminescence, 48 h
Target sequence (P25094 whole entry, looked up): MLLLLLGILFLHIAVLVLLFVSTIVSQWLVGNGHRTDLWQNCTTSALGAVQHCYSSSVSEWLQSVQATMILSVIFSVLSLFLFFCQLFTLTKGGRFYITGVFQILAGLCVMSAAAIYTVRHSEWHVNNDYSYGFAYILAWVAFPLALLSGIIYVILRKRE
Active calls of the source: *; i = inactive; ? = inconclusive; · = not tested or not shown. Most compounds without a hit are left out; they make up all but 3% or so of the library. Unless noted, calls come from the whole dose curve; as a rule, active = well fitted curve in the direction sought with a large enough effect; inconclusive = small, poorly fitted or top-dose-only effect, or another doubt; inactive = no such curve, though single readings can be large; an effect the other way counts as inactive or inconclusive.

SMILES	pS6 MEF inh	p53null 39C kill	S16 F2sN tox	PMP22 txn	p53null 32C tox	OvCa metastasis	NLuc saturating	NLuc Km ctr	FLuc ctr PMP22	S16 F2sN tox cnf	PMP22 txn cnf	others
COc1ccc(N2CCN(C(=O)c3ccc4c(c3)N(Cc3ccc(F)cc3)C(=O)c3ccccc3S4=O)CC2)cc1 (stereo unspecified)	-8%	?	15%	?	1%	19%	0.15µM*	0.12µM*	1%	-2%	-17%
Cc1ccc(OCCCn2c(CCNC(=O)C3CCCCC3)nc3ccccc32)c(C)c1	-1%	-3%	?	-5%	-7%	3%	·	·	·	·	·
CCN1C(=O)c2ccccc2S(=O)c2ccc(C(=O)N3CCN(c4cccc(Cl)c4)CC3)cc21 (stereo unspecified)	-5%	-2%	-4%	18µM*	-11%	i	3.9µM*	3.4µM*	-1%	-5%	?
COc1ccc(-c2noc(CSc3nnc(C)n3-c3ccc(F)cc3)n2)cc1	-5%	-6%	-10%	?	-10%	i	?	?	?	-9%	-27%
COc1cc(CN2CCN(c3cccc(Cl)c3)CC2)cc(OC)c1OC	·	-25%	·	·	7%	·	·	·	·	·	·
Oc1ccc(OCc2ccccc2)cc1	·	·	·	·	·	4%	·	·	·	·	·
Cc1cccc(C)c1Nc1sc(C(=O)c2ccccc2)c(N)c1S(=O)(=O)c1ccccc1	-11%	-16%	-1%	6.7µM*	29%	?	-10%	-2%	7%	-13%	?
COc1ccc(Br)cc1CC1C(=O)Nc2ccccc21 (stereo unspecified)	-27%	9%	-19%	14µM*	4%	-20%	?	?	-15%	-18%	?	PMP22 HiBiT cnf=23%
CCOc1ccc(S(=O)(=O)NCC(c2cccs2)S(=O)(=O)c2ccc(C)cc2)cc1 (stereo unspecified)	?	14%	?	?	19%	?	·	·	·	·	·
Cc1csc(-c2nnc(Nc3ccc(Oc4ncccc4-c4ccnc(N)n4)cc3)c3ccccc23)c1	·	·	·	·	·	26%	·	·	·	·	·
Cc1ccc(NC(=O)c2ccc3c(=O)n4nc(Nc5ccccc5C)sc4nc3c2)cc1C	-1%	?	11%	9.5µM*	-23%	-4%	-10%	?	-4%	27µM*	13µM*
Cc1cccc(NC(=O)C2CCCN(c3nnc(-n4c(C)ccc4C)s3)C2)c1C (stereo unspecified)	-3%	1%	-2%	16µM*	0%	-21%	?	-6%	-3%	1%	?
Cc1ccc(C)n1-c1nnc(N2CCCC(C(=O)NCc3ccccc3)C2)s1 (stereo unspecified)	-12%	0%	-7%	?	-5%	-4%	·	·	·	·	·
CCOc1ccccc1OCCNC(C)Cc1ccc(OC)c(S(N)(=O)=O)c1 (stereo unspecified)	·	·	·	·	·	12%	·	·	·	·	·
COc1cccc(NC(=O)CCCn2c(=O)c3cccn3c3cccnc32)c1	3%	-13%	0%	?	-6%	i	?	?	0%	4%	?
O=C(c1ccc(CS(=O)c2ccccc2Cl)o1)N1CCN(c2cccc(C(F)(F)F)c2)CC1 (stereo unspecified)	?	?	-26%	12µM*	-2%	-3%	-14%	?	-1%	-39%	?	PMP22 HiBiT cnf=?
COc1cc(C2CC(=O)Nc3cc4c(cc32)OCCO4)cc(Br)c1OC (stereo unspecified)	?	-9%	?	0.67µM*	16%	i	-4%	-8%	4%	-4%	?
CCOC(=O)C1CCN(C(=O)c2ccc3c(=O)n4nc(Nc5ccccc5)sc4nc3c2)CC1	-5%	23%	4%	5.3µM*	-9%	i	?	?	?	6%	-23%
COc1ccc(Nc2nc3c(S(=O)(=O)c4ccccc4)nnn3c3ccsc23)cc1OC	-5%	2%	14%	-7%	-4%	-7%	·	·	·	·	·
COc1ccc(Cl)cc1NS(=O)(=O)c1cc(Br)cc2c1N(C(=O)C1CC1)CC2	-12%	0%	3%	-44%	0%	i	·	·	·	·	·
CCCn1ccc2c(OCC(=O)Nc3ccccc3C(=O)OCC)cccc2c1=O	-9%	-4%	-1%	14µM*	-9%	1%	-6%	3%	-10%	2%	?
Cc1ccc2nc3c(c(Nc4ccc(C)c(C)c4)c2c1)CCC3	-10%	-3%	?	19µM*	24%	-14%	-13%	-15%	-6%	6%	?
Cc1cccc(Nc2nc3c(S(=O)(=O)c4ccc(Br)cc4)nnn3c3ccsc23)c1C	5%	?	-4%	12µM*	2%	-23%	-17%	?	11%	7%	?
Cc1ccc(CN2C(=O)C(O)(c3c(C)[nH]c4ccccc34)c3ccccc32)cc1 (stereo unspecified)	?	2%	5%	8.2µM*	30%	i	?	?	3%	8%	17µM*	PMP22 HiBiT cnf=-9%
CCOc1cc(C2CC(=O)Nc3cc4c(cc32)OCCO4)ccc1O (stereo unspecified)	-1%	-8%	?	-30%	8%	-2%	·	·	·	·	·
COc1ccc(OCC(=O)NCc2ccc3c(c2)CCN3C(=O)c2cccc(C)c2)cc1	?	16%	-22%	20µM*	-19%	?	?	-19%	-21%	-13%	?
